Screen size: about 5,500 compounds; about 2,000 (36%) were called active. Roughly 18% stayed inconclusive and do not appear here. Cut-off read from the data, not from the text of the source: active = normalized growth mostly below about 0.91 (no sharp cut-off); inconclusive = no clear call, values can overlap the other calls; inactive = mostly above about 0.92. The list shows a part of the results.
Experiment: chemical genetic growth profiling, strain panel (AID 1159580);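 note: tested at 20 µM; growth read once vehicle control cultures reached saturation at 30 °C; 1 = growth at the plate median or of vehicle wells; lower values mean less growth of the strain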
Details: growth OD

Measured: normalized growth

Nc1ncnc2c1ncn2[C@@H]1O[C@H](CO)[C@@H](O)[C@H]1O
inactive: S. cerevisiae deletion strains, locus YJR066W, strain TOR1, active compounds read low 0.966 | S. cerevisiae deletion strains, locus YJR075W, strain HOC1, active compounds read low 0.99 | S. cerevisiae deletion strains, locus YKL009W, strain mrt4, active compounds read low 0.961 | S. cerevisiae deletion strains, locus YKL068W, active compounds read low 0.983 | S. cerevisiae deletion strains, locus YKL085W, strain MDH1 (second series), active compounds read low 0.965 | S. cerevisiae deletion strains, locus YKL085W, strain MDH1, active compounds read low 0.965 | S. cerevisiae deletion strains, locus YKL160W, strain elf1, active compounds read low 0.955 | S. cerevisiae deletion strains, locus YKR001C, strain vps1, active compounds read low 0.997 | S. cerevisiae deletion strains, locus YKR026C, strain gcn3, active compounds read low 0.987 | S. cerevisiae deletion strains, locus YKR091W, strain srl3, active compounds read low 0.994 | S. cerevisiae deletion strains, locus YLL001W, strain dnm1, active compounds read low 0.922 | S. cerevisiae deletion strains, locus YLL026W, active compounds read low 0.99 | S. cerevisiae deletion strains, locus YLL041C, strain sdh2, active compounds read low 0.99 | S. cerevisiae deletion strains, locus YLR027C, strain aat2, active compounds read low 0.994 | S. cerevisiae deletion strains, locus YLR039C, strain RIC1, active compounds read low 0.95 | S. cerevisiae deletion strains, locus YLR058C, strain SHM2, active compounds read low 0.971 | S. cerevisiae deletion strains, locus YLR102C, strain apc9, active compounds read low 0.978 | S. cerevisiae deletion strains, locus YLR113W, strain HOG1, active compounds read low 1.01 | S. cerevisiae deletion strains, locus YLR221C, strain rsa3, active compounds read low 0.95 | S. cerevisiae deletion strains, locus YLR258W, strain gsy2, active compounds read low 0.975 | S. cerevisiae deletion strains, locus YLR262C, strain YPT6 (second series), active compounds read low 0.974 | S. cerevisiae deletion strains, locus YLR262C, strain YPT6, active compounds read low 0.913 | S. cerevisiae deletion strains, locus YLR268W, strain sec22, active compounds read low 1 | S. cerevisiae deletion strains, locus YLR320W, strain mms22, active compounds read low 0.939 | S. cerevisiae deletion strains, locus YLR330W, strain CHS5, active compounds read low 0.993 | S. cerevisiae deletion strains, locus YLR342W, strain FKS1 (second series), active compounds read low 1.03 | S. cerevisiae deletion strains, locus YLR342W, strain FKS1, active compounds read low 0.993 | S. cerevisiae deletion strains, locus YLR357W, strain rsc2, active compounds read low 0.983 | S. cerevisiae deletion strains, locus YLR370C, strain arc18, active compounds read low 0.967 | S. cerevisiae deletion strains, locus YLR371W, strain rom2, active compounds read low 0.978 | S. cerevisiae deletion strains, locus YLR384C, strain iki3, active compounds read low 0.982 | S. cerevisiae deletion strains, locus YLR418C, strain cdc73, active compounds read low 0.945 | S. cerevisiae deletion strains, locus YML016C, strain PPZ1, active compounds read low 0.987 | S. cerevisiae deletion strains, locus YML032C, strain rad52, active compounds read low 0.949 | S. cerevisiae deletion strains, locus YML120C, strain ndi1, active compounds read low 0.952 | S. cerevisiae deletion strains, locus YML124C, strain tub3, active compounds read low 0.988 | S. cerevisiae deletion strains, locus YMR058W, strain fet3, active compounds read low 0.995 | S. cerevisiae deletion strains, locus YMR078C, strain ctf18, active compounds read low 0.972 | S. cerevisiae deletion strains, locus YMR125W, strain sto1, active compounds read low 0.982 | S. cerevisiae deletion strains, locus YMR129W, active compounds read low 0.995 | S. cerevisiae deletion strains, locus YMR205C, strain PFK2, active compounds read low 0.944 | S. cerevisiae deletion strains, locus YMR223W, strain ubp8, active compounds read low 0.956 | S. cerevisiae deletion strains, locus YMR231W, strain pep5, active compounds read low 0.992 | S. cerevisiae deletion strains, locus YMR263W, strain SAP30, active compounds read low 0.982 | S. cerevisiae deletion strains, locus YMR307W, strain GAS1, active compounds read low 0.98 | S. cerevisiae deletion strains, locus YNL067W, strain RPL9B, active compounds read low 0.967 | S. cerevisiae deletion strains, locus YNL071W, strain lat1, active compounds read low 1 | S. cerevisiae deletion strains, locus YNL153C, strain GIM3, active compounds read low 0.98 | S. cerevisiae deletion strains, locus YNL183C, strain NPR1, active compounds read low 0.975 | S. cerevisiae deletion strains, locus YNL209W, strain ssb2, active compounds read low 0.988 | S. cerevisiae deletion strains, locus YNL233W, strain BNI4, active compounds read low 0.991 | S. cerevisiae deletion strains, locus YNL248C, strain rpa49, active compounds read low 1.01 | S. cerevisiae deletion strains, locus YNL250W, strain rad50, active compounds read low 0.978 | S. cerevisiae deletion strains, locus YNL271C, strain bni1, active compounds read low 0.979 | S. cerevisiae deletion strains, locus YNL298W, strain CLA4, active compounds read low 0.963 | S. cerevisiae deletion strains, locus YNL307C, strain MCK1, active compounds read low 0.978 | S. cerevisiae deletion strains, locus YNL322C, strain KRE1 (second series), active compounds read low 0.978 | S. cerevisiae deletion strains, locus YNR049C, strain mso1, active compounds read low 0.982 | S. cerevisiae deletion strains, locus YNR052C, strain pop2, active compounds read low 0.977 | S. cerevisiae deletion strains, locus YOL006C, strain TOP1, active compounds read low 1.02 | S. cerevisiae deletion strains, locus YOL012C, strain htz1 0.737 | S. cerevisiae deletion strains, locus YOL147C, strain pex11, active compounds read low 0.987 | S. cerevisiae deletion strains, locus YOR001W, strain rrp6, active compounds read low 1.02 | S. cerevisiae deletion strains, locus YOR061W, strain CKA2, active compounds read low 0.96 | S. cerevisiae deletion strains, locus YOR069W, strain VPS5, active compounds read low 0.99 | S. cerevisiae deletion strains, locus YOR070C, strain gyp1, active compounds read low 0.987 | S. cerevisiae deletion strains, locus YOR080W, strain dia2, active compounds read low 0.995 | S. cerevisiae deletion strains, locus YOR083W, strain WHI5, active compounds read low 0.96 | S. cerevisiae deletion strains, locus YOR106W, strain vam3, active compounds read low 0.971 | S. cerevisiae deletion strains, locus YOR136W, strain idh2, active compounds read low 0.982 | S. cerevisiae deletion strains, locus YOR144C, strain elg1, active compounds read low 0.978 | S. cerevisiae deletion strains, locus YOR184W, strain ser1, active compounds read low 0.967 | S. cerevisiae deletion strains, locus YOR231W, strain MKK1, active compounds read low 1.03 | S. cerevisiae deletion strains, locus YOR265W, strain rbl2, active compounds read low 0.983 | S. cerevisiae deletion strains, locus YOR270C, strain vph1, active compounds read low 0.966 | S. cerevisiae deletion strains, locus YOR290C, strain snf2, active compounds read low 0.955 | S. cerevisiae deletion strains, locus YOR316C, strain cot1, active compounds read low 0.978 | S. cerevisiae deletion strains, locus YPL051W, strain arl3, active compounds read low 0.988 | S. cerevisiae deletion strains, locus YPL078C, strain atp4, active compounds read low 0.969 | S. cerevisiae deletion strains, locus YPL106C, strain sse1, active compounds read low 0.955 | S. cerevisiae deletion strains, locus YPL240C, strain hsp82, active compounds read low 0.998 | S. cerevisiae deletion strains, locus YPL241C, strain CIN2, active compounds read low 0.99 | S. cerevisiae deletion strains, locus YPL256C, strain CLN2, active compounds read low 0.982 | S. cerevisiae deletion strains, locus YPR119W, strain clb2, active compounds read low 0.984 | S. cerevisiae deletion strains, locus YPR141C, strain kar3, active compounds read low 0.972 | S. cerevisiae deletion strains, locus YPR163C, strain tif3, active compounds read low 0.969 | S. cerevisiae deletion strains, locus YPR167C, strain met16, active compounds read low 0.963 | S. cerevisiae deletion strains, strain wtn01, active compounds read low 1.02 | S. cerevisiae strains, strain wild type, active compounds read low 0.989
